Results filed as inconclusive are left out. Unmarked numbers belong to inactive results. Calls come from the whole dose curve; as a rule, active = well fitted inhibition curve with a large enough effect in the repeat runs; inconclusive = weak or mixed curves; inactive = flat fitted curve, though single readings scatter.
Test: qHTS assay to identify small molecule HDAC inhibitors (AID 1259364); note: top concentration of the series differs between compounds; nearly all actives have a fitted effect of over 45% in size
Settings: HCT-116 HDAC-Glo I/II luminescence, 2 h; series mostly up to 92.4 µM; activity change, negative = inhibition: at the top concentration
Source text: U.S. Tox21 Program National Center for Advancing Translational Sciences [NCATS] NIH Chemical Genomics Center [NCGC] U.S. Environmental Protection Agency [EPA] National Institutes of Environmental Health Sciences [NIEHS] National Toxicology Program [NTP] U.S. Food and Drug Administration [FDA] Tox21 Assay Overview: Histone deacetylases (HDACs) are a group of epigenetic enzymes that regulate gene expression by histone deacetylation. HDACs are capable of introducing epigenetic modifications and such aberrations contribute to the onset and progression of several human diseases, thus making HDACs a popular therapeutic target. For identifying endogenous class I/II HDAC inhibitors a homogenous, luminogenic HDAC I/II cell based assay was used to measure the relative activity of class I and II HDACs from cells. Wild type HCT-116 cells were used to screen Tox21 libraries for identifying class I/II HDAC inhibitors.
Tox21 Assay Protocol Summary: HCT-116 cells were dispensed at 1,500 per well in 5uL of culture medium into white solid bottom 1536-well plates (Greiner Bio-One, Monroe, NC) using a Multidrop Combi (Thermo Scientific, Waltham, MA) dispenser. The assay plates were incubated at 37 C and 5% CO2 for an overnight, and then 23nL of compounds dissolved in DMSO and positive control were transferred using a Pintool station (Wako, San Diego, CA). The assay plates were incubated at 37C and 5% CO2 for 2hr. After compound treatment, 4uL of HDAC-Glo reagent (Promega Corporation, Madison, WI) was added to each well of the assay plates using Flying Reagent Dispenser (FRD, Aurora Discovery, San Diego, CA) and incubated the assay plates at room temperature for 30min. The luminescence signal was quantified using a ViewLux plate reader (Perkin Elmer, Shelton, CT).
% is set by controls: 0 for no effect and ±100 for the full control effect.

Row | SMILES | activity change, negative = inhibition
1 | C=CC(=O)OCC(Br)CBr (stereo not given) | -7.55%
2 | SC1CCCCC1 | 4.41%
3 | CCOc1nc(F)cc2nc(S(=O)(=O)Nc3c(Cl)cccc3C(=O)OC)nn12 | -6.58%
4 | N#Cc1ccc(C/C(=N/NC(=O)Nc2ccc(OC(F)(F)F)cc2)c2cccc(C(F)(F)F)c2)cc1 | -0.289%
5 | Cc1cc(C)c(O)c(C(C)(C)C)c1 | 3.97%
6 | O=C1C=CC(=O)N1c1cccc(N2C(=O)C=CC2=O)c1 | -21.3%
7 | CCCCCc1ccc(O)cc1 | -0.106%
8 | Clc1cccc(Cl)n1 | -0.75%
9 | Cc1ccc(S(=O)(=O)C(I)I)cc1 | 1.13%
10 | CCSCC | 1.92%
11 | CC(CC(C)(C)C)CC(C)(C)CC(C)(C)C (stereo not given) | -0.122% [at 42.5 µM]
12 | [Cl][Dy]([Cl])[Cl] | 1.31%
13 | O=[N+]([O-])c1ccc(CO)cc1 | 2.33%
14 | CCN(CC)c1ccc2c(c1)Oc1cc(N(CC)CC)ccc1C21OC(=O)c2ccccc21 | -13.8% [at 42.5 µM]
15 | C/C=C/C(=O)OCC(C)C | -0.12%
16 | O=S(=O)(c1ccc(OCc2ccccc2)cc1)c1ccccc1O | -8.24%
17 | O=C(O)C[C@H](O)C[C@H](O)/C=C/c1c(C2CC2)nc2ccccc2c1-c1ccc(F)cc1 | -0.0181% [at 19 µM]
18 | COc1cc([C@@H]2c3cc4c(cc3[C@@H](O[C@@H]3O[C@@H]5CO[C@@H](C)O[C@H]5[C@H](O)[C@H]3O)[C@H]3COC(=O)[C@H]23)OCO4)cc(OC)c1O | -0.206%
19 | COC(=O)c1ccc([N+](=O)[O-])cc1 | -1.46%
20 | Cc1ccc2sc3cccc(C)c3c2c1 | 3.71%

Row | SMILES | activity change, negative = inhibition
21 | c1ccc(-c2ccccc2-c2ccccc2)cc1 | -2.03%
22 | CCCCCCCCCCCCS(=O)(=O)Cl | -0.19% [at 19 µM]
23 | CCCCCCCC/C=C\CCCCCCCC(=O)N(CCO)CCO | -1.55%
24 | O=C1CCCCCCCCCCCCCC1 | 0.376%
25 | Cc1c[nH]c(=O)[nH]c1=O | -0.67%
26 | CCCCCCCCSCc1cc(C)c(O)c(CSCCCCCCCC)c1 | -1.12%
27 | CN(C)CCOc1ccc(/C(=C(/CCCl)c2ccccc2)c2ccccc2)cc1 | -3.56%
28 | O=c1cc[nH]cc1 | 1.3%
29 | Cn1ccnc1 | -1.68%
30 | CC(C)C(=O)C(C)C | 6.64%
31 | COCCC(=O)OC | -2.25%
32 | CC(C)(C)C1=CC(=O)C(C(C)(C)C)=CC1=O | -0.869% [at 42.5 µM]
33 | CC(Cc1ccc(O)c(O)c1)C(C)Cc1ccc(O)c(O)c1 (stereo not given) | -4.61%
34 | CS(=O)(=O)c1ccc([C@@H](CC2CCCC2)C(=O)Nc2cnccn2)cc1Cl | -12.9%
35 | C1CCSC1 | -3.14%
36 | CCN(CC)c1ccc(C=O)cc1 | -1.4%
37 | CCCCCCCCc1ccc(Nc2ccc(CCCCCCCC)cc2)cc1 | 8.27% [at 42.5 µM]
38 | Oc1ccc2c(c1)CCC2 | 4.71%
39 | CCOC(=O)OC(=O)OCC | 2.12%
40 | C[C@H]1O[C@@H](O[C@H]2CC[C@@]3(C)[C@H](CC[C@@H]4[C@@H]3C[C@@H](O)[C@]3(C)[C@@H](C5=CC(=O)OC5)CC[C@]43O)C2)C[C@H](O)[C@@H]1O[C@H]1C[C@H](O)[C@H](O[C@H]2C[C@H](O)[C@H](O[C@@H]3O[C@H](CO)[C@@H](O)[C@H](O)[C@H]3O)[C@@H](C)O2)[C@@H](C)O1 | -11.1% [at 42.5 µM]

Reference: PubChem BioAssay (Tox21)
